The entries come from a sample that favours hits as a whole.
CHX counter: Cycloheximide Counterscreen for Small Molecule Inhibitors of Shiga Toxin | max response, % | 300,000 tested, 12% active | cell reporter, cycloheximide protein synthesis inhibition counterscreen; in the data active means max response mostly above about 13%, no sharp cut-off; inactive means mostly below about 14%; further: read at 38.3 µM for the half of the compounds with a filed dose; 0% is about no effect
TbPYK inhibitor: qHTS of Trypanosoma Brucei Inhibitors. Potency, µM (series often up to 76.8 µM), inactives show top-dose activity, negative = inhibition, usual class: inhibitors. pyruvate kinase (Trypanosoma brucei), Q57TT1. TbPYK enzyme, Kinase-Glo Plus ATP luminescence, 45 min. 410,000 tested, 0.12% active. AID 624173, 2012; further: potency means the concentration at half of the fitted maximal effect; on the % scale 0 is the no-effect control and ±100 the full control effect; nearly all actives have a fitted effect of over 50% in size
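Glycolytic pyruvate kinase of T. brucei was incubated with substrate, test compound and 130 uM ADP for 45 minutes at room temperature. Luminescent Kinase-Glo Plus signal was measured after 10 minutes.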
LmPK inh: qHTS Assay for Inhibitors of Leishmania Mexicana Pyruvate Kinase (LmPK) | Q27686 | purified LmPK, Kinase-Glo ATP luminescence, 1 h | Potency, µM (series often up to 57.5 µM), for inactives: at the top dose activity change, negative = inhibition, most hits filed as inhibitors | 290,000 tested, 0.37% active | AID 1721, 2009; further: potency means the concentration at half of the fitted maximal effect; on the % scale 0 is the no-effect control and ±100 the full control effect
Target sequence (Q27686 whole entry, looked up): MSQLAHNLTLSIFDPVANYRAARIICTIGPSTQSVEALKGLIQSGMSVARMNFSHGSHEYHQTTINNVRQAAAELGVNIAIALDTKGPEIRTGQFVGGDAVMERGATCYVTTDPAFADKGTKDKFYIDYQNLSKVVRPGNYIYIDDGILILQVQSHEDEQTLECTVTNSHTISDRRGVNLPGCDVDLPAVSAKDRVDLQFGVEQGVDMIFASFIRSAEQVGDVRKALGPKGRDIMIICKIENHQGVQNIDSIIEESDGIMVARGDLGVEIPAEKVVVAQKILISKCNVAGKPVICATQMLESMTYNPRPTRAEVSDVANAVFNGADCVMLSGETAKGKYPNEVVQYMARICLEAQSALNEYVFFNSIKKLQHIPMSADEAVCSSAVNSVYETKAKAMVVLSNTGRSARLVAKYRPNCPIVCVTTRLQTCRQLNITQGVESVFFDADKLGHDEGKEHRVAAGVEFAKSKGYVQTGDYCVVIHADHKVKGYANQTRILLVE
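qHTS format; LmPK 0.1 nM; substrates PEP 0.5 mM and ADP 0.1 mM. One-hour room-temperature incubation, then coupled luciferase luminescence; 0.5 nM enzyme wells mark activation.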
Shiga inhibitor: A qHTS for Small Molecule Inhibitors of Shiga Toxin; inhibition, % at 38.7 µM; Vero cells, Shiga toxin protein synthesis inhibition reporter; 290,000 tested, 9.2% active; in the data active means inhibition mostly above about 28%, no sharp cut-off; inactive means mostly below about 43%; further: 0% is about no effect
FBPA Giardia inh: qHTS Assay for Inhibitors of Fructose-1,6-bisphosphate Aldolase from Giardia Lamblia; A8B2U2; purified Giardia FBPA; Potency, µM (titrated, usually from 59.6 µM), for inactives: top-dose activity, negative = inhibition, actives largely listed as inhibitors; 290,000 tested, 0.71% active; AID 2451, 2010; further: potency means the concentration at half of the fitted maximal effect; on the % scale 0 is the no-effect control and ±100 the full control effect; nearly all actives have a fitted effect of over 55% in size
Target sequence (A8B2U2 whole entry, looked up): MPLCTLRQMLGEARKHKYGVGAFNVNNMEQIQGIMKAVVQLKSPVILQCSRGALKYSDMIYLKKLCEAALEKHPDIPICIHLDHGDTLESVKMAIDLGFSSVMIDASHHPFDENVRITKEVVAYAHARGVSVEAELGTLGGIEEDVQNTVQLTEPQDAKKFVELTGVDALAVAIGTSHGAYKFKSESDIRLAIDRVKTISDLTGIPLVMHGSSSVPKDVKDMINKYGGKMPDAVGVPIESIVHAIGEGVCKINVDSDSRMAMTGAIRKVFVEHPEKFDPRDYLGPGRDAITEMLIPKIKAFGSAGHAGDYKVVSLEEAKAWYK
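Giardia FBPA (40 nM reagent) was preincubated 10 min at RT with compound (up to 57.5 uM final), then substrate plus GAPDH/TPI/NAD/arsenate coupling system with diaphorase/resazurin was added; resorufin fluorescence (525/598 nm) was read after 20 min.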
RE007 growth inh: qHTS Assay for Inhibitors of the HIV-1 protein Vpr | S. pombe RE007 Vpr strain, BacTiter-Glo ATP luminescence, 24 h | Potency, µM (doses to about 92.2 µM), inactives show at the top dose activity change, negative = less growth, most hits filed as inhibitors | 360,000 tested, 0.21% active | AID 651644, 2012; active means well fitted falling curve with a large enough effect; inconclusive means small, poorly fitted or top-dose-only effect; inactive means no such curve, though single readings can be large or run the other way; further: potency means the concentration at half of the fitted maximal effect; on the % scale 0 is the no-effect control and ±100 the full control effect; nearly all actives have a fitted effect of over 50% in size
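Fission yeast RE007 carrying one integrated HIV-1 vpr copy, seeded at OD 0.01 in PMG+AL medium with 23 nL pinned compound. Grown 24 h at 30 degrees; viability read by BacTiter-Glo luminescence after 5 min.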
Starred values were filed as active, the others as inactive; ? = inconclusive; . = not tested or not shown; + = active, no number; [ ] = another dose, or the depositor's remark. Unless noted, the call rests on the fitted dose curve; in most records, active means well fitted curve in the direction sought with a large enough effect; inconclusive means small, poorly fitted or top-dose-only effect, or another doubt; inactive means no such curve, though single readings can be large; an effect the other way counts as inactive or inconclusive.

SMILES | CHX counter | TbPYK inhibitor | LmPK inh | Shiga inhibitor | FBPA Giardia inh | RE007 growth inh
NC[C@@H](O)c1ccc(O)c(O)c1 | -9.1 | . | . | -1.6 | ? | .
O=C(c1ccc2c(c1)CCN2S(=O)(=O)c1ccc(Cl)cc1)N1CCN(c2ccccc2F)CC1 | . | -4.7% | . | . | . | .
CCN1/C(=C2\C(=O)N(C)C(=S)N2C)C=Cc2cc(OC)ccc21 | -2.2 | -29.7% | ? | -17.0 | -9.3% | -7.3%
COc1ccc(C(=O)COC(=O)Cc2c[nH]c3ccccc23)c(OC)c1 | . | -1.8% | . | . | . | -7.5%
Cc1oc2cc3oc(=O)c(CCC(=O)NCCCN4CCOCC4)c(C)c3cc2c1C | + | 1.6% | 1.9% | 26.5 | -9.0% | -17.9%
O=S(=O)(Nc1cc(Sc2cccc3cccnc23)c(O)c2ccccc12)c1ccccc1 | 20.8 | . | -12.1% | 52.9* | ? | .
N#CCCn1c(=O)c(-c2cc(F)cc(F)c2)nc2cnc(Oc3cccc(Cl)c3)nc21 | . | 2.1% | . | . | -2.1% | .
CCNc1ncc2nc(-c3cc(F)cc(F)c3)c(=O)n(-c3ccccc3)c2n1 | . | 3.9% | . | . | -5.8% | .
Cc1ccc2nc(SCC(=O)Nc3ccc(C#N)cc3)[nH]c2c1 | . | 4.0% | . | . | . | .
COc1ccccc1CNC(=O)C1COc2ccccc2O1 (configuration not stated) | 30.1* | 1.7% | 6.6% | 42.9* | 10.3% | 4.5%
c1cc(C2CCN(Cc3nc(-c4ccc5c(c4)OCO5)no3)CC2)ccn1 | -2.0 | -0.4% | 7.2% | -11.7 | -16.9% | -10.9%
Cc1ccc(-c2cc(-c3ccccc3O)nc(N/N=C/c3cccnc3)n2)cc1 | 11.8 | 0.3% | 2.0% | 12.1 | 3.5% | 13.0%
O=C1N(CCCCN2C(=O)C3(OCCO3)c3ccccc32)c2ccccc2C12OCCO2 | -3.0 | -5.2% | 3.0% | -3.0 | -6.7% | -9.2%
CSc1nc(N)nc(SCC(=O)OC(C)C)c1C#N | 5.5 | 3.4% | 5.7% | 23.9 | -0.7% | 0.3%
O=C(NCc1ccco1)c1ccc(-c2csnn2)cc1 | 8.2 | -8.6% | 4.2% | 23.9 | -2.0% | -7.6%
O=C(NCCCc1ccccc1)c1ccncc1 | 9.4 | 0.2% | -1.0% | -9.0 | 6.2% | -1.3%
CCOc1ccc(-c2nc(CSc3nnc(N)s3)cs2)cc1 | 30.8* | 0.3% | 10.0% | 117.2* | -4.3% | -7.7%
CC1(C)C2CC=C(/C=N/NC(=S)NCCc3ccccc3)C1C2 (configuration not stated) | 17.5* | -1.1% | -1.1% | 29.3 | -6.1% | -12.9%
c1ccc2[nH]c(SCc3ccc(-c4nnco4)cc3)nc2c1 | 17.7* | -5.3% | ? | 89.1* | -10.0% | 2.5%
CCCOc1cccc(C(=O)Nc2ccc(Br)cc2F)c1 | 41.6* | 2.5% | -3.6% | 67.7* | 8.0% | -0.5%
CC(=O)Nc1ccc(-c2cc(C(=O)O)c3c(-c4ccccc4)[nH]nc3n2)cc1 | . | -10.5% | . | . | . | .
CCc1ccc(NC(=O)c2ccccc2Br)cc1 | 34.6* | 4.4% | 1.1% | 61.0* | -16.0% | 1.3%
O=c1oc2ccc(Br)cc2cc1-c1nc(-c2ccccc2)no1 | . | 0.3% | . | . | . | .
CCOc1ccc(NC(=O)COC(=O)C2(C)CC2(Cl)Cl)c([N+](=O)[O-])c1 (configuration not stated) | 18.4* | -4.5% | 1.4% | 45.1* | 0.5% | 2.7%
CCn1nnc2cc(C(=O)Nc3cc(C)ccc3C)ccc21 | . | 2.6% | . | . | . | .
SMILES | CHX counter | TbPYK inhibitor | LmPK inh | Shiga inhibitor | FBPA Giardia inh | RE007 growth inh
Cc1ccc(-n2c(C)cc(C(=O)Cn3nc(C(=O)O)c4ccccc4c3=O)c2C)cc1 | 19.0* | -0.6% | 4.1% | 41.8* | -2.9% | 22.0%
O=C(Nc1cccc(C(F)(F)F)c1)c1cc2nc(-c3ccc4c(c3)OCO4)cc(C(F)(F)F)n2n1 | . | -2.1% | . | . | . | .
COC1CCN(C(=O)c2cc(COc3cc(C)ccc3C)on2)CC1 | . | -10.4% | . | . | . | -15.8%
O=C1OC(/C=C/c2ccc(Cl)cc2)=NC/1=C/c1ccco1 | 24.1* | -3.4% | -7.1% | -29.3 | 4.6% | -10.9%
CC(=O)Nc1ccc(C(=O)N/N=C/c2ccc(F)cc2)cc1 | 4.0 | 1.2% | 2.2% | -3.0 | -4.4% | 0.7%
COCC(=O)OCC(=O)Nc1cc(C)c(C)cc1[N+](=O)[O-] | 15.5* | -7.9% | 2.6% | 24.2 | 4.2% | -0.1%
Cc1ccc(-n2ncc(C(=O)NCCN3CCOCC3)c2C2CCN(C(=O)OC(C)(C)C)CC2)c(C)c1 | . | 2.1% | . | . | . | .
Fc1ccc(Nc2nc(NCc3ccco3)c3ccccc3n2)cc1 | 29.6* | 1.3% | 2.2% | 66.5* | -11.9% | 8.7%
CCCCS/C(N)=N/N=C/c1cc(C)ccc1O | 44.4* | -9.8% | -4.0% | 82.2* | -6.1% | -27.0%
CCOC(=O)c1ccccc1NC(=O)N1CCOc2ccc(Cl)cc21 | . | 1.2% | . | . | . | .
Cc1cc(N2CCN(C)CC2)nc2ccc(NC(=O)Nc3cccc(Cl)c3)cc12 | . | -0.5% | . | . | . | .
Cc1ccc2c(CN3CCC(C)CC3)cc(=O)oc2c1 | 53.2* | 0.8% | -0.1% | 151.5* | 4.0% | -23.3%
O=C(NNC(=O)C1CC=CCC1)c1ccccc1O (configuration not stated) | 17.6* | -1.2% | -6.2% | 24.9 | ? | 0.6%
C#CC(C)(C)NS(=O)(=O)c1cc(-c2nnc(Nc3ccc(C)cc3)c3ccccc23)ccc1C | . | 8.4% | . | . | . | .
Cc1cc(Cl)ccc1OCC(=O)Nc1ccccc1NS(=O)(=O)c1cccs1 | 23.5* | 0.7% | 6.7% | 23.0 | -0.6% | -1.0%
O=[N+]([O-])c1cccc(Cn2cnc3c(=S)nc[nH]c32)c1 | . | -23.8% | . | . | . | 11.4%
CCn1cc(Cl)c(C(=O)Nc2ccc3c(c2)OCCO3)n1 | 44.1* | -7.5% | ? | 168.5* | 2.0% | 11.0%
C=CCn1c(C)cc(C(=O)CSc2nnc(NCc3ccccc3)s2)c1C | 46.4* | -25.7% | 13.8% | 57.2 | -3.5% | 3.9%
O=C1C(c2ccc(F)cc2)N(Cc2ccccc2Cl)C(=O)CN1C1CCCCC1 (configuration not stated) | . | 5.1% | . | . | . | .
O=C(N/N=C/c1ccc(COc2ccc(Br)cc2)o1)c1ccco1 | 21.8 | 3.4% | 4.6% | + | 0.1% | 20.2%
COC(=O)c1ccccc1NC(=O)NCCc1c(C)nn(C)c1C | . | 2.3% | . | . | . | .
Cc1cc(-c2ccccc2)nc(N/N=C/c2ccccc2F)n1 | 51.2* | -1.1% | -0.1% | 52.4* | ? | -28.5%
CN(Cc1ccc(F)cc1)C(=O)c1cc(COc2ccc(-n3cncn3)cc2)on1 | 9.5 | 4.2% | 7.2% | -7.4 | . | 7.2%
O=c1cc[nH]c(=S)[nH]1 | . | 1.6% | . | . | 15.8µM* | .
CNS(=O)(=O)c1cccc(C(=O)OCC(=O)NCc2ccccc2)c1 | -0.4 | 4.9% | 2.8% | -17.7 | 9.9% | -16.6%
C=Cc1ccc(Cn2c(C(=O)O)c(CNCc3ccccc3)c3ccc(OC)cc32)cc1 | . | 4.1% | . | . | . | .

Compound activity deposited in PubChem BioAssay by National Center for Advancing Translational Sciences (NCATS).
